According to PubChem BioAssay (NCATS):
“And” between values parts separate entries of the source, which are not always exact repeats. Equal entries are not always repeated. Inconclusive results are not listed. The source made the active and inactive calls. Unless noted, calls come from the whole dose curve; as a rule, active = well fitted curve in the direction sought with a large enough effect; inconclusive = small, poorly fitted or top-dose-only effect, or another doubt; inactive = no such curve, though single readings can be large; an effect the other way counts as inactive or inconclusive.

Tests used:
[1] = qHTS for Inhibitors of the Functional Ribonucleoprotein Complex (vRNP) of Lassa (LASV) Arenavirus: LASV Primary Screen - GLuc reporter signal (AID 1347082; calls by dose curve; tested in HEK293 reporter line; note: series mostly up to about 57 µM; nearly all actives have a fitted effect of over 60% in size)
[2] = qHTS for Inhibitors of the Functional Ribonucleoprotein Complex (vRNP) of Lassa (LASV) Arenavirus: Viability assay - alamar blue signal for LASV Primary Screen (AID 1347083; calls by dose curve; tested in HEK293 reporter line; note: series mostly up to about 57 µM; nearly all actives have a fitted effect of over 80% in size)
[3] = qHTS for Inhibitors of the Functional Ribonucleoprotein Complex (vRNP) of Lymphocytic Choriomeningitis Arenaviruses (LCMV): Viability assay - alamar blue signal for LCMV Primary Screen (AID 1347085; calls by dose curve; tested in HEK293 reporter line; note: series mostly up to about 57 µM; nearly all actives have a fitted effect of over 80% in size)
[4] = biological target: Nucleoprotein (Lymphocytic choriomeningitis virus (strain Armstrong)) (UniProt P09992); assay: qHTS for Inhibitors of the Functional Ribonucleoprotein Complex (vRNP) of Lymphocytic Choriomeningitis Arenaviruses (LCMV): LCMV Primary Screen - GLuc reporter signal (AID 1347086; calls by dose curve; note: series mostly up to about 57 µM; nearly all actives have a fitted effect of over 70% in size)
Chain of Nucleoprotein (Lymphocytic choriomeningitis virus (strain Armstrong)) (P09992 whole entry, looked up): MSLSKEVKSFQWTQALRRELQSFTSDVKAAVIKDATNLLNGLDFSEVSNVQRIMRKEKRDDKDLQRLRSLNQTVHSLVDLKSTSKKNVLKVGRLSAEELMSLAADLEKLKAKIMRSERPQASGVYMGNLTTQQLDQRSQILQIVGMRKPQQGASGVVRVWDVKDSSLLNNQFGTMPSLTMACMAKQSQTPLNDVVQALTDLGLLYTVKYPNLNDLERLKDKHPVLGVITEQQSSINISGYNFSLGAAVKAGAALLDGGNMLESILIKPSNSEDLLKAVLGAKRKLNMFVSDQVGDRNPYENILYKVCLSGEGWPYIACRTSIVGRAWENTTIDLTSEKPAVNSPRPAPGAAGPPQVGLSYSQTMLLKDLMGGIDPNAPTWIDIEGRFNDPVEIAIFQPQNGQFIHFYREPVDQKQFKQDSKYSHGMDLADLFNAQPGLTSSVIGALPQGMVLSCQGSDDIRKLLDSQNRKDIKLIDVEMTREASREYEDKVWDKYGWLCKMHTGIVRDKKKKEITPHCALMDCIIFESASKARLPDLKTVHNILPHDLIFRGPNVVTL

[5] = qHTS of pediatric cancer cell lines to identify multiple opportunities for drug repurposing: Primary screen for TC32 cells (AID 1347089); note: nearly all actives have a fitted effect of over 60% in size
How it was run: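 In the primary qHTS, MIPE compounds were tested at 11 concentrations (0.78 nM to 46 µM) and NPC compounds at 8 (0.59 nM to 46 µM) on TC32 cells for 48 h. CellTiter-Glo luminescence gave viability.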

[6] = qHTS of pediatric cancer cell lines to identify multiple opportunities for drug repurposing: Primary screen for DAOY cells (AID 1347090); note: nearly all actives have a fitted effect of over 55% in size; note: potency is the fitted concentration of half-maximal effect
How it was run: (§1)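 Eight- or eleven-point concentration series, 48 h treatment at 37 degrees C in growth media; readout CellTiter-Glo luminescence. Potency and efficacy were taken from the concentration-response curves.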

[7] = qHTS of pediatric cancer cell lines to identify multiple opportunities for drug repurposing: Primary screen for SJ-GBM2 cells (AID 1347091); note: potency is the fitted concentration of half-maximal effect
How it was run: as §1

[8] = qHTS of pediatric cancer cell lines to identify multiple opportunities for drug repurposing: Primary screen for A673 cells (AID 1347092); note: nearly all actives have a fitted effect of over 45% in size; note: potency is the fitted concentration of half-maximal effect
How it was run: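 48 h compound exposure, A673, 500-1,000 cells/well, 37 degrees C/5% CO2. MIPE: 11-point, 0.78 nM-46 µM; NPC: 8-point, 0.59 nM-46 µM (final). Readout CellTiter-Glo luminescence after 15 min RT.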

[9] = qHTS of pediatric cancer cell lines to identify multiple opportunities for drug repurposing: Primary screen for BT-37 cells (AID 1347094); note: potency is the fitted concentration of half-maximal effect
How it was run: (§2)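 Cells seeded at 500-1,000 cells/well in growth media, rested 5 hours at 37 degrees C, 5% CO2, then dosed; MIPE compounds at 11-point (from 0.78 nM) and NPC at 8-point (from 0.59 nM) final concentrations. Viability by CellTiter-Glo luminescence after 48 hours.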

[10] = qHTS of pediatric cancer cell lines to identify multiple opportunities for drug repurposing: Primary screen for U-2 OS cells (AID 1347096); note: nearly all actives have a fitted effect of over 50% in size
How it was run: (§3)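 Cells (500-1,000/well) in growth media were settled 5 h at 37 degrees C, then given compounds for 48 h. Viability was read as CellTiter-Glo luminescence. Primary runs used MIPE at 11 points (0.78 nM-46 µM) and NPC at 8 points (0.59 nM-46 µM); follow-ups used 11 points.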

[11] = qHTS of pediatric cancer cell lines to identify multiple opportunities for drug repurposing: Primary screen for Saos-2 cells (AID 1347097); note: nearly all actives have a fitted effect of over 40% in size; note: potency is the fitted concentration of half-maximal effect
How it was run: as §2

[12] = qHTS of pediatric cancer cell lines to identify multiple opportunities for drug repurposing: Primary screen for SK-N-SH cells (AID 1347098); note: nearly all actives have a fitted effect of over 65% in size; note: potency is the fitted concentration of half-maximal effect
How it was run: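 Cells (500-1,000/well) rested 5 h, then received compounds for 48 h; metabolically active cells were measured by CellTiter-Glo luminescence. Final concentrations spanned up to 46 µM (MIPE, 11-point) or 0.59 nM-46 µM (NPC, 8-point) in primary screens, 11-point in follow-ups.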

[13] = qHTS of pediatric cancer cell lines to identify multiple opportunities for drug repurposing: Primary screen for LAN-5 cells (AID 1347100)
How it was run: as §3

[14] = qHTS of pediatric cancer cell lines to identify multiple opportunities for drug repurposing: Primary screen for SK-N-MC cells (AID 1347093); note: potency is the fitted concentration of half-maximal effect
How it was run: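 Metabolically active cells were quantified by ATP-dependent luminescence (CellTiter-Glo, 15 min at room temperature) following 48 h treatment. Cells had been plated at 500-1,000 per well and settled for 5 h beforehand.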

[15] = qHTS of pediatric cancer cell lines to identify multiple opportunities for drug repurposing: Primary screen for NB1643 cells (AID 1347099); note: nearly all actives have a fitted effect of over 50% in size; note: potency is the fitted concentration of half-maximal effect
How it was run: as §2

[16] = qHTS of pediatric cancer cell lines to identify multiple opportunities for drug repurposing: Primary screen for NB-EBc1 cells (AID 1347095)
How it was run: as §2

Measured: Potency

COC[C@@H](NC(C)=O)C(=O)NCc1ccccc1
not listed: [14] | [15] | [16]
inactive: all other assays above

Oc1cc(Cl)ccc1Oc1ccc(Cl)cc1Cl
active: [6] 49.5 µM | [7] 4.42 µM | [8] 39.4 µM | [14] 27.9 µM | [9] 40.9 µM | [11] 24.8 µM and 26.6 µM | [12] 11.4 µM and 27.3 µM | [15] 35.1 µM
inactive: [1] | [2] | [3] | [4] | [10]

C=C1CC[C@@]2(O)[C@H]3Cc4ccc(O)c5c4[C@@]2(CCN3CC2CC2)[C@H]1O5
not listed: [15] | [16]
inactive: all other assays above

CC(C)NCC(O)c1ccccc1Cl (stereo not given)
not listed: [5] | [15] | [16]
inactive: all other assays above

Oc1cccc2cccnc12
inactive: [1] | [2] | [3] | [4] | [5] | [7] | [9]

COc1ccc(C(=O)c2c(C)n(CCN3CCOCC3)c3ccccc23)cc1
not listed: [16]
inactive: all other assays above

CC(C)=CC1C(C(=O)OCc2cccc(Oc3ccccc3)c2)C1(C)C (stereo not given)
not listed: [9] | [16]
inactive: all other assays above

c1ccc2c(c1)Nc1ccccc1S2
active: [11] 48.6 µM
not listed: [12] | [16]
inactive: all other assays above

Cc1ccc2c(c1)C1CN(C)CCC1N2 (stereo not given)
not listed: [5] | [9] | [11] | [16]
inactive: all other assays above

CN1C(=S)CN=C(c2ccccc2)c2cc(Cl)ccc21
not listed: [15] | [16]
inactive: all other assays above

CN(C)CCc1ccc(O)cc1
not listed: [5] | [9] | [15]
inactive: all other assays above

Cc1ccc(-c2nc3ccc(C)cn3c2CC(=O)N(C)C)cc1
not listed: [5] | [15]
inactive: all other assays above

C#CCOC(C(=O)OCCN(C)C)(c1ccccc1)c1ccccc1
not listed: [9] | [15] | [16]
inactive: all other assays above

NCCc1cc(O)c(O)cc1O
not listed: [5] | [16]
inactive: all other assays above

CC[N+](CC)(CC)CC
not listed: [9] | [15] | [16]
inactive: all other assays above

C#CCN(C)[C@H](C)Cc1ccccc1
not listed: [16]
inactive: all other assays above

CCCC1CCCCN1 (stereo not given)
not listed: [9] | [16]
inactive: all other assays above

O=C(O)C(=O)c1cn(Cc2ccccc2)c2ccc(-c3ccc(OC(F)(F)F)cc3)cc12
active: [11] 23.5 µM | [15] 23.5 µM
not listed: [6] | [7] | [9] | [14] | [16]
inactive: all other assays above

CCOP(=S)(OCC)Oc1cc(C)nc(C(C)C)n1
not listed: [5]
inactive: all other assays above

FC(F)(F)c1cccc(C2=CCN(CCc3ccc4ccccc4c3)CC2)c1
not listed: [5] | [16]
inactive: all other assays above
